From PMC7862700, “An all-to-all approach to the identification of sequence-specific readers for epigenetic DNA modifications on cytosine”

How the values were obtained:
Experiment in all cases: DAPPL (digital affinity profiling via proximity ligation, sequencing); 10 mM Tris-HCl pH 7.5, 50 mM NaCl, 1 mM DTT, 4% glycerol, room temperature, 30 min; GST-TFs on glutathione beads, 16-mer random dsDNA library, 0.1% formaldehyde crosslink after washing; high values mean tight binding
FEV = target: T1, FEV (Homo sapiens, UniProt Q99581 1-238); conditions: protein: recombinant; tags: N-terminal GST; dsDNA, one strand shown
T1 sequence: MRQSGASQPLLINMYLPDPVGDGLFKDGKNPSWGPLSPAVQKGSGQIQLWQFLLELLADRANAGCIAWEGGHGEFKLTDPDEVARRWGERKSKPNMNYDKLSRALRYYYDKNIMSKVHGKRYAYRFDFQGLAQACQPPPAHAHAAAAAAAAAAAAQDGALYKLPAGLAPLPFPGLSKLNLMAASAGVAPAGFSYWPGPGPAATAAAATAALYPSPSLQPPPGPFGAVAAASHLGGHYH
Outline: (§1)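 A tag-only sample was pooled with DNA-barcoded human transcription factors that had been expressed in yeast as GST fusions and captured on glutathione beads. The pools were incubated for 30 min at room temperature with 200 nmole of a random double-stranded 16-mer DNA library in Tris/NaCl/DTT/glycerol buffer, then washed, crosslinked with 0.1% formaldehyde, proximity-ligated (BsaI/T4 ligase, 1 h, 37 °C), PCR-amplified and sequenced on an Illumina NextSeq500. Binding signal is each hexamer's read frequency for a factor divided by its frequency for the tag-only sample.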

ETV5 = ETV5 (Homo sapiens, UniProt P41161 1-510); conditions: protein: recombinant; tags: N-terminal GST; dsDNA, one strand shown
Chain of ETV5 (P41161 whole entry): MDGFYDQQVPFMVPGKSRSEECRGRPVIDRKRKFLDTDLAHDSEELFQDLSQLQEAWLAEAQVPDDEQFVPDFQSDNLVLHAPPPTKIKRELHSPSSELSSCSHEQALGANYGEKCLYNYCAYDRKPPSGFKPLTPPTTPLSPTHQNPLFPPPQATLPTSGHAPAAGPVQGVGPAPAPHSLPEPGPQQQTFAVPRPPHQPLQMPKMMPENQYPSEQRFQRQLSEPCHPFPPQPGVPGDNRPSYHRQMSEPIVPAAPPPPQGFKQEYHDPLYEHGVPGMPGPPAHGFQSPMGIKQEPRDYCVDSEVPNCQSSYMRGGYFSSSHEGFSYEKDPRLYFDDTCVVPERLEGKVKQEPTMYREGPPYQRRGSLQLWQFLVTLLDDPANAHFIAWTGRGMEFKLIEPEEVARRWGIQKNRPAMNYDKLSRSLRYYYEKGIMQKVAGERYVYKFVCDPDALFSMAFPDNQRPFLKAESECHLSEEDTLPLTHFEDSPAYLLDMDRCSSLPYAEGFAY
Outline: as §1

HSF1 = HSF1 (Homo sapiens, UniProt Q00613 1-529); conditions: protein: recombinant; tags: N-terminal GST; chain copies: 3; dsDNA, one strand shown
Chain of HSF1 (Q00613 whole entry): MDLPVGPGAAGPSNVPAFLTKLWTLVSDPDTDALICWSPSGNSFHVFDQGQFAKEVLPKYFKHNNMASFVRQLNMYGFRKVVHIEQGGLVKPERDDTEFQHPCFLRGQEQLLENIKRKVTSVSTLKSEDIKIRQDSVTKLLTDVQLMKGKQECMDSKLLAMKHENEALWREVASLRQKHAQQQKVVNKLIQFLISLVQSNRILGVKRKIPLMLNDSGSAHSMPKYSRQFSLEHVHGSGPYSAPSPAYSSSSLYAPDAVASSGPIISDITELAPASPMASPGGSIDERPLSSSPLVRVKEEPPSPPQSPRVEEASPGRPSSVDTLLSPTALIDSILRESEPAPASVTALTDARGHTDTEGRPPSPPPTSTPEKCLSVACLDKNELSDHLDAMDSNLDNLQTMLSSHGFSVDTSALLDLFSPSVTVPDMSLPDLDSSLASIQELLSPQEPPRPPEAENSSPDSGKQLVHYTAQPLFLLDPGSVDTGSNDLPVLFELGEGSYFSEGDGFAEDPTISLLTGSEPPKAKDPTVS
Outline: as §1

SPIC = target: T2, SPIC (Homo sapiens, UniProt Q8N5J4 1-248); conditions: protein: recombinant; tags: N-terminal GST; dsDNA, one strand shown
T2 sequence: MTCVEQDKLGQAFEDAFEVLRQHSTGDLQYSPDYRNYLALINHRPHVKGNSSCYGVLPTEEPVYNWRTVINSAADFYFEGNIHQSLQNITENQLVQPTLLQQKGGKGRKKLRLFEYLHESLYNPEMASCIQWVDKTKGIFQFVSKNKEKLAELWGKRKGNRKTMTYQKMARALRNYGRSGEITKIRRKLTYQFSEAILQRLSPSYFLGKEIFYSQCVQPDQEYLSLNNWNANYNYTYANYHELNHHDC
Outline: as §1

ELF4 = ELF4 (Homo sapiens, UniProt Q99607 1-663); conditions: protein: recombinant; tags: N-terminal GST; dsDNA, one strand shown
Chain of ELF4 (Q99607 whole entry): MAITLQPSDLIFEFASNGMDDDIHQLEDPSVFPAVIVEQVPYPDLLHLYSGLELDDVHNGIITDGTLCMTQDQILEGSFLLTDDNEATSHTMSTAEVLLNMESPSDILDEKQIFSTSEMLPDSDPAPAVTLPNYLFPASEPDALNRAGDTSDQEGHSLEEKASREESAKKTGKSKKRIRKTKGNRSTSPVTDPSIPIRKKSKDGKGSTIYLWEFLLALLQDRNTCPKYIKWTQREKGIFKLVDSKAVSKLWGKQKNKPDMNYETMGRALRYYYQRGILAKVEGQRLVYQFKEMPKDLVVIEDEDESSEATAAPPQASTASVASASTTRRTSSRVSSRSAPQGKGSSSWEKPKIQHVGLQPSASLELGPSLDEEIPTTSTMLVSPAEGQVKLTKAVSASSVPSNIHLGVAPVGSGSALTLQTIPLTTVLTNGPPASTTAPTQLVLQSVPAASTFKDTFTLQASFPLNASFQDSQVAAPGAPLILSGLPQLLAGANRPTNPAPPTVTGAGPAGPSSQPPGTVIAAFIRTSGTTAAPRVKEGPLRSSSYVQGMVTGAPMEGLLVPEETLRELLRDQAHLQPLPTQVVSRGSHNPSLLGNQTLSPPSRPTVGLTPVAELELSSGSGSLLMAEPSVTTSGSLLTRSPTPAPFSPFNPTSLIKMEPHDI
Outline: as §1

ELK4 = target: T3, ELK4 (Homo sapiens, UniProt P28324-2 1-405); conditions: protein: recombinant; tags: N-terminal GST; dsDNA, one strand shown
T3 sequence: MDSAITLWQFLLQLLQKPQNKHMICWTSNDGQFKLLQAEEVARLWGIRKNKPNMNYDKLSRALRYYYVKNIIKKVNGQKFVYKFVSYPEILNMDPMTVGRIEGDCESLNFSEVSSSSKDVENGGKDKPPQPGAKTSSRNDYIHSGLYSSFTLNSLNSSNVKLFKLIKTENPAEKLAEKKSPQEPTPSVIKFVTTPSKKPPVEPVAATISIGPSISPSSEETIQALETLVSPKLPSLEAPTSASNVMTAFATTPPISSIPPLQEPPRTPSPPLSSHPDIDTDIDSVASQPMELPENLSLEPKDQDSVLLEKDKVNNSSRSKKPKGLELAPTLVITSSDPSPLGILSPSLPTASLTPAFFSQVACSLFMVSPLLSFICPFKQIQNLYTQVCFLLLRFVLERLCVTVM
Outline: as §1

ETV2 = target: T4, ETV2 (Homo sapiens, UniProt O00321 1-342); conditions: protein: recombinant; tags: N-terminal GST; dsDNA, one strand shown
T4 sequence: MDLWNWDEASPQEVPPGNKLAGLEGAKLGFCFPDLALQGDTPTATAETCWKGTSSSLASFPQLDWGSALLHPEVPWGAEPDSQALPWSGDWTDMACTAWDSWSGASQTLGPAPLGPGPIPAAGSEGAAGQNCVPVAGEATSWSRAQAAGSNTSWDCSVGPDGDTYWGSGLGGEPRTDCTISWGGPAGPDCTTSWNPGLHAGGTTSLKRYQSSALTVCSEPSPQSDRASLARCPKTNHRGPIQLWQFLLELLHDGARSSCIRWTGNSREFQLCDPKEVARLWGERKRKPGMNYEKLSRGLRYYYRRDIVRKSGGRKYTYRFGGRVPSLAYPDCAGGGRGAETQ
Outline: as §1

ELF3 = target: T5, ELF3 (Homo sapiens, UniProt P78545 1-371); conditions: protein: recombinant; tags: N-terminal GST; dsDNA, one strand shown
T5 sequence: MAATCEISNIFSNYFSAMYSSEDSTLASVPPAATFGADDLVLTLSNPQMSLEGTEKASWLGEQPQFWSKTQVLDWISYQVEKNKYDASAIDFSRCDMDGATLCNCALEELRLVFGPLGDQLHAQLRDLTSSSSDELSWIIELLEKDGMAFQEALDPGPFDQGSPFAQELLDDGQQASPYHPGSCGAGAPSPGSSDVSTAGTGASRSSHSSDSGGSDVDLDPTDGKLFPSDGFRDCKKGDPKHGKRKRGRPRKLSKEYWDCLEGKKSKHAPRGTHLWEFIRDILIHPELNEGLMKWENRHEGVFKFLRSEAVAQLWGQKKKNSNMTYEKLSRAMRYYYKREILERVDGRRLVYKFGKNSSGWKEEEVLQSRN
Outline: as §1

CRX = CRX (Homo sapiens, UniProt O43186 1-299); conditions: protein: recombinant; tags: N-terminal GST; dsDNA, one strand shown
Chain of CRX (O43186 whole entry): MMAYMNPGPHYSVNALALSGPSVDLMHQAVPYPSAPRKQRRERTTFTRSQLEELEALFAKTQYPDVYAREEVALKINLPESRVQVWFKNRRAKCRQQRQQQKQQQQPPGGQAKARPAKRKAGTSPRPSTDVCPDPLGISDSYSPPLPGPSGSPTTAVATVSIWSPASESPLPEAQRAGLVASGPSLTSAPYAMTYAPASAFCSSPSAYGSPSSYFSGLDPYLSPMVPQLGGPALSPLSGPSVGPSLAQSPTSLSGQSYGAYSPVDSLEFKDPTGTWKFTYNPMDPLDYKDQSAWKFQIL
Outline: as §1

ETV1 = ETV1 (Homo sapiens, UniProt P50549 1-477); conditions: protein: recombinant; tags: N-terminal GST; dsDNA, one strand shown
Chain of ETV1 (P50549 whole entry): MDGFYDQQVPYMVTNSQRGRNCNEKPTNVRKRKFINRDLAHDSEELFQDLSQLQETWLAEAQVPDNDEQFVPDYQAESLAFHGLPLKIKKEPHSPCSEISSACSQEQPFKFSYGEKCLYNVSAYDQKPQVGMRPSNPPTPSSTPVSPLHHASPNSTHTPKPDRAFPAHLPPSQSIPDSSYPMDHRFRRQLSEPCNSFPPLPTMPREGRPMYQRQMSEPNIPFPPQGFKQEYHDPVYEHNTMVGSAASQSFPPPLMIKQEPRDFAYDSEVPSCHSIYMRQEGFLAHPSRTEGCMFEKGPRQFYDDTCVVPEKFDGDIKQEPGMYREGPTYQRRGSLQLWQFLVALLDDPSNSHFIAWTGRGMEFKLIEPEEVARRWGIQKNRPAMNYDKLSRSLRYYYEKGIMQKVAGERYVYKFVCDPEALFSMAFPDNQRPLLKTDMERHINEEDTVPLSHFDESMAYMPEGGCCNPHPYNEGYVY
Outline: as §1

## CTACTA
FEV
  binding signal: 1.27 fold enrichment (6-mer frequency, TF over GST control)
ETV5
  binding signal: 1.31 fold enrichment (6-mer frequency, TF over GST control)
HSF1
  binding signal: 1.43 fold enrichment (6-mer frequency, TF over GST control)
SPIC
  binding signal: 1.4 fold enrichment (6-mer frequency, TF over GST control)
ELF4
  binding signal: 1.29 fold enrichment (6-mer frequency, TF over GST control)
ELK4
  binding signal: 1.37 fold enrichment (6-mer frequency, TF over GST control)
ETV2
  binding signal: 1.23 fold enrichment (6-mer frequency, TF over GST control)
ELF3
  binding signal: 1.35 fold enrichment (6-mer frequency, TF over GST control)
CRX
  binding signal: 1.36 fold enrichment (6-mer frequency, TF over GST control)
ETV1
  binding signal: 1.18 fold enrichment (6-mer frequency, TF over GST control)
